Screen size: about 290,000 compounds; about 3,000 (1%) were called active. This is one part of a sample in which actives are shown more often than they occur. Cut-off read from the data, not from the text of the source: active = inhibition mostly above about 36% (no sharp cut-off); inactive = mostly below about 34%.
assay: inhibition of NOD1-driven NF-kB reporter – cell-based, luminescence, uHTS, primary screen (AID 1578); details: NOD1-driven NF-kB luciferase reporter cells, at 4 µM, active compounds read high;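 note: HEK-293T reporter cells stimulated with the NOD1 agonist gamma-tri-DAP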

Q: With O=C(N/N=C/C=C/c1ccccc1)c1cc(C2CC2)[nH]n1 as the molecule, how does the inhibition read?
A: 0.1% (inactive)

Q: For COc1cc(C(=O)N2CCCCCCC2)ccc1OC1CCN(C(C)=O)CC1, which inhibition is on record?
A: -27.7% (inactive)

Q: Which inhibition does the source give for Cc1ccccc1CSCCNC(=O)CCSc1ccccc1 here?
A: 71.3% (active)

Q: With COc1ccc(/C=N/NC(=O)C2C3CCCCC32)cc1OC (stereo not given) as the molecule, how does the inhibition read?
A: -9.5% (inactive)

Q: With CC(C)Cc1ccc(C(C)C(=N)N)cc1 (stereo not given) as the molecule, how does the inhibition read?
A: 43% (active)

Q: With CCOc1cccc(-c2nnc3sc(C4CCCCC4)nn23)c1 as the molecule, how does the inhibition read?
A: 66.8% (active)

Q: Which inhibition does the source give for Cc1ccc(NS(=O)(=O)c2cc(NC(=O)c3cc(=O)[nH]c(=O)[nH]3)ccc2Cl)c(C)c1 here?
A: 12.4% (inactive)

Q: For CCn1c(SCC(=O)Nc2nc(C)c(C)s2)nnc1-c1ccco1, which inhibition is on record?
A: 4.8% (inactive)

Q: For COC(=O)C1CC(c2ccc(Cl)cc2)=NO1 (stereo not given), which inhibition is on record?
A: -38.4% (inactive)

Q: For CCOc1ccc(NC(=O)Nc2cccc(C(=O)O)c2)cc1, which inhibition is on record?
A: 97.4% (active)

Q: For N/C(=N\OC(=O)c1cc(Br)ccc1Cl)c1ccccn1, which inhibition is on record?
A: -19.5% (inactive)

Q: With Cc1nnc(NC(=O)c2sc3ccccc3c2Cl)s1 as the molecule, how does the inhibition read?
A: -46.1% (inactive)

Q: Which inhibition does the source give for COc1ccc(N(C(=O)Cn2nnc(-c3ccc(F)cc3)n2)C(C)C(=O)NC2CCCC2)cc1 (stereo not given) here?
A: -22.6% (inactive)

Q: With C/C(=N\OCc1cccc(C(=O)O)c1)c1ccc(Cl)cc1 as the molecule, how does the inhibition read?
A: 47.4% (active)

Q: Which inhibition does the source give for CCN(CC)c1ncnc2ccc(Br)cc12 here?
A: 67.5% (active)

Q: Which inhibition does the source give for Clc1ccc(OCc2nn[nH]n2)cc1 here?
A: 4.7% (inactive)

Q: For CCC1Oc2ccc(C)cc2N(CC(=O)N(Cc2cccnc2)Cc2cccc(F)c2)C1=O (stereo not given), which inhibition is on record?
A: 34.6% (active)

Q: With Cc1ccc(C(=O)Nc2cccc(C(=O)O)c2)cc1 as the molecule, how does the inhibition read?
A: 73.3% (active)

Q: With CCC(=O)N1CCN(c2nc(-c3ccc(Cl)cc3)cs2)CC1 as the molecule, how does the inhibition read?
A: -12.7% (inactive)

Q: Which inhibition does the source give for N/C(=N/S(=O)(=O)c1ccccc1)c1cccc([N+](=O)[O-])c1 here?
A: 2% (inactive)

Q: For CC12CN3CCN(CC(C3)C1(O)CN1CCOCC1)C2 (stereo not given), which inhibition is on record?
A: -10.8% (inactive)

Q: Which inhibition does the source give for O=C(NCC(=O)N(c1ccc(Cl)cc1)C(C(=O)NC1CCCC1)c1cccnc1)c1ccco1 (stereo not given) here?
A: 6% (inactive)

Q: For Cc1cc(=O)oc(C)c1C(=O)OCC(=O)c1ccc(Br)cc1, which inhibition is on record?
A: -27.3% (inactive)

Q: Which inhibition does the source give for CCOC(=O)c1ccc(N=c2ssnc2Cl)cc1 here?
A: -21.1% (inactive)

Q: Which inhibition does the source give for CC(C)[N+]1=C2C=CC=CC=C2SC12C([N+](=O)[O-])=CC(=[N+]([O-])[O-])C=C2[N+](=O)[O-] (stereo not given) here?
A: -8.1% (inactive)

Q: With C=CCSc1nc(C)c(CC(=C)C)c(=O)[nH]1 as the molecule, how does the inhibition read?
A: -23.6% (inactive)

Q: With COCCNC(=S)N/N=C/c1ccccc1C(=O)O as the molecule, how does the inhibition read?
A: -17.1% (inactive)

Q: For COc1cc(/C=C/C(=O)N2C(=O)c3cccc(N)c3C2=O)cc(OC)c1OC, which inhibition is on record?
A: 17.4% (inactive)

Q: With CC(=O)c1nnn(-c2c(F)cccc2F)c1C as the molecule, how does the inhibition read?
A: -11.8% (inactive)

Q: Which inhibition does the source give for CC(C)c1cccc(C(C)C)c1NC(=O)Cn1c(=O)cnc2ccccc21 here?
A: -9.4% (inactive)

Q: For CCOC(=O)c1ccc(Nc2c(OCC)c(=O)c2=O)cc1, which inhibition is on record?
A: 8% (inactive)

Q: With CCOc1ccc(NC(=O)CCSc2nnc(C)s2)cc1 as the molecule, how does the inhibition read?
A: 7.9% (inactive)

Q: Which inhibition does the source give for CCn1c2ccccc2c2cc(/C=N/NC(=O)c3ccc(O)cc3)ccc21 here?
A: 32.8% (inactive)

Q: With CCCN(CC(=O)Nc1ccc(NC(C)=O)cc1)CC(=O)Nc1ccc(F)c(F)c1F as the molecule, how does the inhibition read?
A: -20.3% (inactive)

Q: With CC(=O)Nc1ccc(S(=O)(=O)N/N=C/c2cccnc2)cc1 as the molecule, how does the inhibition read?
A: -27.3% (inactive)

Q: With Cc1c(O)ccc2c(=O)c(Oc3ccccc3)coc12 as the molecule, how does the inhibition read?
A: -2.7% (inactive)

Q: Which inhibition does the source give for COc1ccc2[nH]cc(C(=O)CN3CCN(C/C=C/c4ccccc4)CC3)c2c1 here?
A: -1.2% (inactive)

Q: With Cc1ccc(OCCCCNC2CCCCC2)c(C)c1 as the molecule, how does the inhibition read?
A: 30.3% (active)

Q: For Cc1nc(N2CCN(C(=O)CCC(=O)O)CC2)c2c(C)c(C)sc2n1, which inhibition is on record?
A: -16.7% (inactive)

Q: With CN(C)Cc1ccc(F)cc1Sc1cc(Cl)ccc1Cl as the molecule, how does the inhibition read?
A: 63.7% (active)

Q: With COc1cc(/C=C(\NC(C)=O)C(=O)NC(C)(C)CC(C)(C)C)ccc1OC(C)=O as the molecule, how does the inhibition read?
A: -17.3% (inactive)

Q: For CCCN=C(C)c1c(-c2ccccc2)[nH]n(-c2nc3ccccc3s2)c1=O, which inhibition is on record?
A: 7.3% (inactive)

Q: With CC(C)c1cccc(C(C)C)c1NC(=O)CCl as the molecule, how does the inhibition read?
A: 68.4% (active)

Q: With CC(=O)Oc1cc(OC(C)=O)c2c(C)cc(=O)oc2c1 as the molecule, how does the inhibition read?
A: 13.6% (inactive)

Q: For CN(Cc1cccnc1)C(=O)c1cc(COc2ccc3c(c2)CCCC3)on1, which inhibition is on record?
A: -46.9% (inactive)

Q: For CCOc1ccc(NC(=O)C2CCCN(S(=O)(=O)c3cnc[nH]3)C2)cc1 (stereo not given), which inhibition is on record?
A: -9.3% (inactive)

Q: Which inhibition does the source give for COc1ccccc1CN1CC(C(=O)NCCc2ccc(Cl)cc2)CC1=O (stereo not given) here?
A: -8.7% (inactive)

Q: Which inhibition does the source give for O=C(CSc1nn(-c2ccccc2)c(=S)s1)NC(=O)NCc1ccco1 here?
A: 17.4% (inactive)

Q: For COc1cc2[nH]c(C(=O)NN)c(N)c2cc1OC, which inhibition is on record?
A: -7.9% (inactive)

Q: For COc1ccc(OC)c(S(=O)(=O)Nc2ccc(OCC(=O)O)cc2)c1, which inhibition is on record?
A: 2.7% (inactive)

Q: With Nc1ccc(Oc2cc(N)cc(Oc3ccccc3)c2)cc1 as the molecule, how does the inhibition read?
A: -12.3% (inactive)

Q: For CCN1CCN(CCOCCOc2ccccc2)CC1, which inhibition is on record?
A: 75.5% (active)

Q: With Cc1cccc(N2CCN(c3nc4nonc4nc3N3CCSCC3)CC2)n1 as the molecule, how does the inhibition read?
A: -22.4% (inactive)

Q: Which inhibition does the source give for COC(=O)c1ccc2nc(-c3cccc(N)c3)cn2c1 here?
A: 40.5% (inactive)

Q: Which inhibition does the source give for COc1ccc(CNC(=O)c2ccc3ccccc3n2)cc1 here?
A: -33.9% (inactive)

Q: Which inhibition does the source give for COCCC(=O)N1CCC(Oc2ccc(C(=O)N3C[C@@H](C)O[C@@H](C)C3)cc2)CC1 here?
A: -23.9% (inactive)

Q: Which inhibition does the source give for Cc1ccc(C(C)NC(=S)NCc2ccc(F)cc2)cc1C (stereo not given) here?
A: -16.4% (inactive)

Q: For COc1cc(OC)cc(C(=O)O/N=C(\N)c2ccccn2)c1, which inhibition is on record?
A: -12.2% (inactive)

Q: Which inhibition does the source give for CCN1C(=O)/C(=C/c2nc3ccccc3c(=O)[nH]2)c2ccccc21 here?
A: 21.1% (inactive)

Q: For CCC(NC(=O)NNC(=O)c1ccncc1)(C(F)(F)F)C(F)(F)F, which inhibition is on record?
A: -3.5% (inactive)

Q: For Cn1nc(-c2ccccc2)c2cc(C(=O)O)sc21, which inhibition is on record?
A: -19.4% (inactive)

Q: For Cc1cc(NC(=O)CSc2nc3ccsc3c(=O)n2CCCC(=O)NCCc2ccccc2)no1, which inhibition is on record?
A: -20% (inactive)

Q: For CN1CCN(CC2(O)CCN(S(=O)(=O)c3ccc(Cl)cc3)CC2)CC1, which inhibition is on record?
A: -21.7% (inactive)

Q: For O=C(c1cncc(Br)c1)N1CCc2ccccc2C1, which inhibition is on record?
A: 80.2% (active)

Q: For CCN1/C(=C/C(C)=O)Sc2ccc(OC)cc21, which inhibition is on record?
A: 53% (active)

Q: For O=C(CSc1cccc2cccnc12)OCC(=O)c1ccccc1, which inhibition is on record?
A: -30.2% (inactive)

Q: For Cc1ccc2nc(N3CCN(c4cccc(C)c4C)CC3)c3nnnn3c2c1, which inhibition is on record?
A: 6.9% (inactive)

Q: With CCCCC(CC)C(=O)Nc1cc(=O)[nH]c2nc3ccccc3n12 (stereo not given) as the molecule, how does the inhibition read?
A: -1.4% (inactive)

Q: For COc1ccc(C(O)c2nc3ccccc3n2C)cc1OC (stereo not given), which inhibition is on record?
A: 33.1% (inactive)

Q: With CC(=O)c1ccc(N2CCN(S(=O)(=O)c3ccc4c5c3CC(=O)N5CC(C)S4)CC2)cc1 (stereo not given) as the molecule, how does the inhibition read?
A: -20.1% (inactive)

Q: With CNCCCC1Sc2ccccc2Oc2ccccc21 (stereo not given) as the molecule, how does the inhibition read?
A: -31.7% (inactive)

Q: For CCOC(=O)C1(CC)NC(c2ccc(OC)c(OC)c2)C2C(=O)N(c3cccc(C(C)=O)c3)C(=O)C21 (stereo not given), which inhibition is on record?
A: -2.3% (inactive)

Q: Which inhibition does the source give for O=C(Nc1ccccc1)Nc1cccc(C(F)(F)F)c1 here?
A: -33.9% (inactive)

Q: Which inhibition does the source give for C/C(COc1ccccc1)=N\NC(=O)c1nnn(-c2nonc2N)c1CSc1ccccc1 here?
A: -2.2% (inactive)

Q: For O=C1OCCC1Sc1nnc(-c2ccc3c(c2)OCO3)o1 (stereo not given), which inhibition is on record?
A: -4.4% (inactive)

Q: Which inhibition does the source give for Cc1nn(C)cc1/C=C/C(=O)c1ccccc1 here?
A: -44.5% (inactive)

Q: Which inhibition does the source give for CCOC(=O)/C(=N/Nc1ccc(Cl)cc1)S(=O)(=O)c1ccccc1 here?
A: -14.8% (inactive)

Q: For CC(=O)Nc1ccc(C2=NN(c3ccccc3)C(c3cccs3)C2)cc1 (stereo not given), which inhibition is on record?
A: -0.7% (inactive)

Q: For Cc1sc2ncn(CC(=O)NCCCC(=O)N3CCCCC3)c(=O)c2c1C, which inhibition is on record?
A: 12.4% (inactive)

Q: For O=C(COC(=O)c1ccc(S(=O)(=O)N2CCc3ccccc3C2)cc1)NC1CCS(=O)(=O)C1 (stereo not given), which inhibition is on record?
A: 3.9% (inactive)

Q: With c1ccc2c(c1)ncn2Cc1nnc2sc(-c3ccc4c(c3)OCO4)nn12 as the molecule, how does the inhibition read?
A: -4.4% (inactive)

Q: With CN(C)S(=O)(=O)c1cccc(C(=O)Nc2ccccc2)c1 as the molecule, how does the inhibition read?
A: -30.7% (inactive)

Q: Which inhibition does the source give for O=C(N/N=C/c1ccccn1)c1ccc([N+](=O)[O-])cc1 here?
A: 67.9% (active)

Q: With Cc1nnc(Nc2ccc(Cl)cc2)n(N)c1=O as the molecule, how does the inhibition read?
A: -7% (inactive)

Q: Which inhibition does the source give for O=C(NCc1ccco1)c1ccc(Cl)c(S(=O)(=O)Nc2ccccc2)c1 here?
A: -15% (inactive)

Q: Which inhibition does the source give for CN1CCN(C(=O)c2ccc(CSc3ccc(Cl)cc3)cc2)CC1 here?
A: -13.5% (inactive)

Q: Which inhibition does the source give for COc1ccc(OC)c2sc(NC(=O)c3ccc(S(=O)(=O)N(C)C)cc3)nc12 here?
A: -12.2% (inactive)

Q: Which inhibition does the source give for COc1ccccc1NC(=S)N(CCN1CCOCC1)Cc1ccccc1F here?
A: -31.9% (inactive)

Q: With Cc1ccc2cc(CCNC(=O)c3cccc([N+](=O)[O-])c3)c(=O)[nH]c2c1 as the molecule, how does the inhibition read?
A: 26.4% (inactive)

Q: Which inhibition does the source give for CN(CC(=O)Nc1c(Cl)cccc1Cl)C(=O)CCCN1C(=O)c2ccccc2C1=O here?
A: 15.6% (inactive)

Q: With CCn1c(=O)cc(OCC(=O)NCc2cccs2)c2ccccc21 as the molecule, how does the inhibition read?
A: -18.7% (inactive)

Q: With NC(=O)COC(=O)C1CSC2(c3ccc(F)cc3)CCC(=O)N12 (stereo not given) as the molecule, how does the inhibition read?
A: -7.5% (inactive)

Q: Which inhibition does the source give for CC(/C=C/c1ccccc1)=N\NC(=O)c1ccc(Br)cc1 here?
A: 43.7% (inactive)

Q: Which inhibition does the source give for COc1cc2c(cc1OC)CN(C(=O)CSc1nc(C)cc(C)c1C#N)CC2 here?
A: 54.2% (active)

Q: Which inhibition does the source give for CCOC(=O)c1cc(C)n(CCc2ccccc2)c1C here?
A: -18.3% (inactive)

Q: Which inhibition does the source give for COC(=O)c1ccc(/C=N/NC(=O)c2ccc3nc[nH]c3c2)cc1 here?
A: -10.6% (inactive)

Q: Which inhibition does the source give for COc1cccc(CN(C)C(=O)CNC(=O)c2ccc3c(c2)OCO3)c1OC here?
A: -8.5% (inactive)

Q: For CC(C)CNC(=S)N1CCC(C(=O)c2ccc(F)cc2)CC1, which inhibition is on record?
A: 61.7% (active)

Q: Which inhibition does the source give for CN(C)CCCn1c(N)c(C#N)c2nc(C#N)c(C#N)nc21 here?
A: 76.3% (active)

Q: For O=C(CCl)Nc1ccc(N=Nc2ccccc2)cc1, which inhibition is on record?
A: 107% (active)

— PubChem BioAssay AID1578 (Sanford-Burnham Center for Chemical Genomics, 2009)
